Values without a mark were called inactive.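 How the source made its calls: active means Her2 level under about 52% in both replicate screens, with viability over 70% of control (limit read from the data); inconclusive means Her2 under the limit in one screen only, or viability under 70%; inactive means Her2 level above the set limit.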

In this assay the target is Receptor tyrosine-protein kinase erbB-2 (Homo sapiens) (UniProt P04626). The assay can be described thus: Her2 expression decrease, cell viability multiplex – SKBR3 breast tumor cells, AlphaScreen, ATP viability, primary screen (AID 461).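 Further: lower value means less Her2 protein in the cells.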 The settings on record: 18-24 h, at 10 µM, hits give low values.
Sequence of Receptor tyrosine-protein kinase erbB-2 (Homo sapiens) (P04626 whole entry, looked up): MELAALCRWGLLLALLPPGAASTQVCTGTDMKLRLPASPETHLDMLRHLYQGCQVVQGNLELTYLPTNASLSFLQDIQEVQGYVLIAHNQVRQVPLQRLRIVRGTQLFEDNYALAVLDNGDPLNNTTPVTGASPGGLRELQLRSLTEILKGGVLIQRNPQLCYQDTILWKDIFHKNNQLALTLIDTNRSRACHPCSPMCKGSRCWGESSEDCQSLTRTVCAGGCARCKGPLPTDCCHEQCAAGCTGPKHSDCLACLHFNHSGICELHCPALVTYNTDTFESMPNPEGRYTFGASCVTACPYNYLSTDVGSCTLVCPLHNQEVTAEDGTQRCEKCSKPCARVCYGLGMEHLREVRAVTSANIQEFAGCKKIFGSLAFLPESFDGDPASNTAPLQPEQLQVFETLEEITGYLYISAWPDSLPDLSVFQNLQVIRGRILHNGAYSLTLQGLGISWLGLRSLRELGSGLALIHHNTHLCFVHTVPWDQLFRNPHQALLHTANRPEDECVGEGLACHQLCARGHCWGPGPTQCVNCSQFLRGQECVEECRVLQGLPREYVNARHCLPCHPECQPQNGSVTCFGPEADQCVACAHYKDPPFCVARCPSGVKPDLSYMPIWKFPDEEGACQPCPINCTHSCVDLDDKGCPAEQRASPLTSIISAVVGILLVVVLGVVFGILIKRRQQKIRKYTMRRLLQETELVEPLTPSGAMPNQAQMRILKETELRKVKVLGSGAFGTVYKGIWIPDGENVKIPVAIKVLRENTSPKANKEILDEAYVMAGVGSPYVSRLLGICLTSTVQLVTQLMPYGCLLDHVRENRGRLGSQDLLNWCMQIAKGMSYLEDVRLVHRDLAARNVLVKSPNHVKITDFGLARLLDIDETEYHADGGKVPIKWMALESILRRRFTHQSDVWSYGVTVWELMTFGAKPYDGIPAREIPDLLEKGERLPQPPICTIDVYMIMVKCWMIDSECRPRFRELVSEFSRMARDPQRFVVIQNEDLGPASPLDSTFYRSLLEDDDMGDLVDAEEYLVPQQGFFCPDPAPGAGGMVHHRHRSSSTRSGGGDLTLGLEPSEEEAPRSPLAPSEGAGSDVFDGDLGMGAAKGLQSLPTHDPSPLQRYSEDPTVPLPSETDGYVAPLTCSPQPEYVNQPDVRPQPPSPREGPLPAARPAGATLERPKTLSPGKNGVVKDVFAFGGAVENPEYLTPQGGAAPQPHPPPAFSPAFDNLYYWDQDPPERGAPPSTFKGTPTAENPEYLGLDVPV
As for `CC1Cc2nc(SCC(=O)Nc3ccc(F)cc3F)n(C)c(=O)c2S1` (configuration not stated), the Her2 level is 100%.
For the molecule `COC(=O)CCn1nnc(-c2cccs2)n1`, the Her2 level is 126%.
Next, `CCN(C#N)c1nc(NC(C)C)nc(NC(C)C)n1`: 93%; `COc1ccccc1C(=O)Nc1ccc(S(=O)(=O)N2CCCC2)cc1`: 76.5%.
Next, `COC(=O)c1[nH]c2ccccc2c1NC(=O)CN1CCC(C(N)=O)(N2CCCCC2)CC1`: 97.5%; `CC(O)c1c(OCc2ccccc2)ncnc1OCc1ccccc1` (configuration not stated): 82.5%; `Cc1c(C(=O)OC(C)C)[nH]c2c1C(=O)CCC2`: 104%.
`CC(C)CNC(=O)C1C2C=CC(C2)C1C(=O)O` (configuration not stated): the Her2 level is 96%.
Turning to `COc1cccc(Cn2c(Oc3ccccc3)nc3c2c(=O)n(C)c(=O)n3C)c1`, the Her2 level was 104%.
Next, `CC(C)(C)NC(=O)Cn1nnc(-c2cccs2)n1`: 84%; `COc1cc(CN2CCN(C(=O)CC(C)C)CC2)cc(OC)c1O`: 93.5%; `CCn1c(C)nc2cc(C(=O)OCCC(F)(F)F)ccc21`: 112%.
For `CCn1c(CC(=O)Nc2cccc(OC)c2)nnc1SCC(=O)Nc1nccs1` the value was 102%.
Consider `CCOc1cc(NC(=O)c2ccco2)c(OCC)cc1NC(=O)CCC(=O)NCc1cccnc1`, for which the Her2 level is 100%.
Next, `CCN(CC)c1ccc(CNc2ccc(Br)cn2)cc1`: 92.5%.
For `CCOc1ccccc1C(=O)NCCC(=O)O` the value was 112%.
Consider `Cc1ccc(-c2csc3nnc(SCC(=O)NCc4ccco4)n23)cc1`, for which the Her2 level was 84.5%.

The record behind these values is PubChem BioAssay.
